Measured values taken from the supplement of paper PMC6555819.

Experiments:
Assay in all cases: PBM binding z-score (relative to random genomic background probes); higher = stronger binding; sequences stand for … in GC…GCGATTGACAGCGTAGAATGAAGG
[1] = system: FXR:RXRa (NR concentration 270 nM, RXRa partner concentration 90 nM)
In short: (§1)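 Ligand-free nuclear receptor dimers were applied to custom Agilent 4×180K protein-binding microarrays whose double-stranded probes carried direct-repeat seeds, single-nucleotide variants, half-site ablations and random human genomic background sequences in 34-nt variable regions. Incubation lasted 1 h. Binding z-scores were computed against the random background probes from regression-normalized fluorescence.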

[2] = system: LXRa:RXRa (NR concentration 270 nM, RXRa partner concentration 90 nM)
In short: as §1

[3] = system: LXRa homodimer (NR concentration 270 nM)
In short: as §1

[4] = system: LXRb:RXRa (NR concentration 270 nM, RXRa partner concentration 90 nM)
In short: as §1

[5] = system: PPARa:RXRa (NR concentration 270 nM, RXRa partner concentration 90 nM)
In short: as §1

[6] = system: PPARg:RXRa (NR concentration 180 nM, RXRa partner concentration 90 nM)
In short: as §1

[7] = system: PPARg:RXRa 270nM:90nM, anti-RXR (NR concentration 270 nM, RXRa partner concentration 90 nM)
In short: as §1

[8] = system: PPARg:RXRa 30nM:10nM, anti-RXR (NR concentration 30 nM, RXRa partner concentration 10 nM)
In short: as §1

[9] = system: PPARg:RXRa 90nM:30nM, anti-RXR (NR concentration 90 nM, RXRa partner concentration 30 nM)
In short: as §1

[10] = system: PPARg:RXRa DBDmut IVT, anti-RXR (DBD mutation: RXRa K156A/R161A, NR concentration 270 nM, RXRa partner concentration 90 nM)
In short: as §1

[11] = system: PPARg:RXRa IVT, anti-PPARg (NR concentration 270 nM, RXRa partner concentration 90 nM)
In short: as §1

[12] = system: PPARg homodimer (NR concentration 180 nM)
In short: as §1

[13] = system: PXR:RXRa (NR concentration 270 nM, RXRa partner concentration 90 nM)
In short: as §1

[14] = system: PXR homodimer (NR concentration 270 nM)
In short: as §1

[15] = system: RARa:RXR (NR concentration 270 nM, RXRa partner concentration 90 nM)
In short: as §1

[16] = system: RARa homodimer (NR concentration 270 nM)
In short: as §1

[17] = system: RARb:RXRa (NR concentration 270 nM, RXRa partner concentration 90 nM)
In short: as §1

Sequence	PBM binding z-score [1]	PBM binding z-score [2]	PBM binding z-score [3]	PBM binding z-score [4]	PBM binding z-score [5]	PBM binding z-score [6]	PBM binding z-score [7]	PBM binding z-score [8]	PBM binding z-score [9]	PBM binding z-score [10]	PBM binding z-score [11]	PBM binding z-score [12]	PBM binding z-score [13]	PBM binding z-score [14]	PBM binding z-score [15]	PBM binding z-score [16]	PBM binding z-score [17]
TCGAGTAGGTTGCGGGGGCATTCAGGGATGAAGA	2.84	2.17	0.68	4.34	2.7	0.862	2.72	2.32	2.95	2.02	3.55	1.44	3.09	2.38	2.39	0.623	1.91
CTATGTAGGTTAAGAGGGTCATTCAGTTTGAAAG	2.95	3.05	1.07	2.93	4.89	5.88	5.47	2.95	4.99	7.34	7.14	2.35	3.96	5.84	3.56	0.734	2.63
TCGAGTAGGTTACGGGGGCCTTCAGGGATGAAGA	1.17	1.71	0.239	4.15	2.99	2.78	3.68	1.85	2.72	4.03	4.68	0.342	1.52	0.275	1.48	-0.236	1.58
TTGAGTAGGTTACGGGGGCATTCAGGGATGAAGA	3.06	3.3	1.18	5.2	4.63	7.11	6.44	4.81	5.83	6.29	6.86	5.24	3.31	3.21	3.81	2.56	2.9
CTATGTAGTTTAAGGGGGTCATTCAGTTTGAAAG	4.48	4.76	3.99	6.25	5.3	4.03	5.19	2.68	4.56	3.79	4.99	4.75	5.93	13.2	5.64	2.73	3.68
CCGTGTAGGTTACGAGGGGGCATTCAGTGCGAAT	2.88	7.45	2.37	6.73	3.56	2.16	3.34	1.52	2.52	3.52	4.85	2.84	5.31	7.2	3.23	1.33	2.47
CCGACTAGGTTACGAGGGGGCATTCAGTGCGAAT	2.03	6.99	1.82	6.19	3.16	2.68	3.48	1.66	2.47	4.63	4.93	1.66	4.6	5.23	2.64	0.38	2.02
TCGAGTAGGGTACGGGGGCATTCAGGGATGAAGA	2.34	2.37	0.643	4.6	3.09	4.1	4.09	3.19	3.84	4.21	5.82	1.54	3.3	1.96	2.86	0.475	2.37
TCGAGTGGGTTACGGGGGCATTCAGGGATGAAGA	2.78	3.03	1.26	5.08	4.26	5.66	5.53	3.59	4.84	4.62	6.37	1.92	3.59	2.12	3.12	1.12	2.46
CTATGTAGGTTAAGGGGGTCATTCAATTTGAAAG	5.04	4.74	2.45	6.26	6.18	8.92	7.74	5.91	8.06	7.02	7.79	5.83	5.67	3.88	5.82	1.49	3.55
TCGATTAGGTTACGGGGGCATTCAGGGATGAAGA	3.28	3.73	1.5	5.59	4.45	5.21	5.33	4.89	5.46	5.15	5.84	2.49	3.63	2.83	3.51	1.32	3.28
CCGAGTAGGTTACGAGGGGGCGTTCAGTGCGAAT	1.13	6.33	0.912	5.52	3.11	2	3.17	0.694	2.26	5	4.63	1.55	4.3	3.24	2.59	0.353	1.72
CCGAGTAGGTTACGAGGGGGGATTCAGTGCGAAT	2.34	3.82	0.79	5.43	2.99	2.52	3.71	1.57	3.4	5.06	4.91	2	3.27	2.11	2.61	0.858	1.84
TCGAGTAGGTTACGTGGGCATTCAGGGATGAAGA	-0.0639	0.328	-0.386	0.112	1.25	0.953	1.36	1.14	1.11	3.11	2.65	-0.0563	-0.044	-0.265	0.41	-0.517	0.704
TCGAGTAAGTTACGGGGGCATTCAGGGATGAAGA	1.79	1.83	0.43	4.1	2.64	1.06	1.98	1.45	1.77	1.55	3.02	0.93	2.63	1.19	2.22	0.119	1.34
CTATGTAGGTTAAGGGGGTCATCCAGTTTGAAAG	4.86	4.86	2.5	6.27	6.19	8.53	7.67	6.02	7.82	7.02	7.73	3.6	5.82	9.26	5.73	1.05	3.65
